# Measured values: PubChem BioAssay (EPA / NIEHS)
# Records with an inconclusive call do not appear. Where a structure was tested more than once in an assay, its records may differ in their call. Activity calls are given as the source filed them. The calls were made as follows: active = hit-call score of the fitted dose curve at least 0.9, where 1 is the maximum; inconclusive = response in the unintended direction; inactive = score below 0.9.
# Test system: not listed separately
# Assay: ATG_GAL4_TRANS: Attagene TRANS-FACTORIAL HepG2 Assay for GAL4 (Internal Marker) (AID 2282976)
# Conditions: HepG2 Attagene TRANS GAL4 internal marker reporter
# Procedure, shortened: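 Background-control readout: GAL4-UAS reporter transcript in transiently transfected HepG2 cells after 24 h compound exposure. Measured by RT-PCR, 6-FAM primer extension, HpaI digest and capillary electrophoresis; gain-of-signal fit versus DMSO.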
row,Compound,outcome
1,C[C@]12CC[C@@H]3c4ccc(O)cc4C[C@@H](CCCCCCCCCS(=O)CCCC(F)(F)C(F)(F)F)[C@H]3[C@@H]1CC[C@@H]2O (some centres not stated),inactive
2,CC1(C)C(C=C(Cl)Cl)C1C(=O)OCc1cccc(Oc2ccccc2)c1 (configuration not stated),inactive
3,CCOC(=O)c1ccc(O)cc1,inactive
4,CC(C)(c1ccc(O)cc1)c1ccc(O)cc1,inactive
5,CC(C)CCCCCCc1ccc(O)cc1,inactive
6,CCN(Cc1c(F)cccc1Cl)c1c([N+](=O)[O-])cc(C(F)(F)F)cc1[N+](=O)[O-],inactive
7,CC(=O)S[C@@H]1CC2=CC(=O)CC[C@]2(C)[C@H]2CC[C@@]3(C)[C@@H](CC[C@@]34CCC(=O)O4)[C@H]12,inactive
8,C#C[C@]1(O)CC[C@H]2[C@@H]3CCC4=CC(=O)CC[C@@H]4[C@H]3CC[C@@]21CC,inactive
9,CCCCC(CC)CN1C(=O)C2C3C=CC(C3)C2C1=O (configuration not stated),inactive
10,O=C(c1ccccc1)C1CCCCC1,inactive

# Molecular target: Estrogen-related receptor gamma (Homo sapiens) (UniProt P62508)
# Assay: ATG_ERRg_TRANS: Attagene TRANS-FACTORIAL HepG2 Assay for human Estrogen-Related Receptor gamma (ERRg) (AID 2282977);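 also: hits increase reporter signal over DMSO so potencies reflect activators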
# Conditions: HepG2 Attagene TRANS reporter, ERRg transactivation
# Procedure, shortened: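 Readout: fluorescent reporter-mRNA fragments resolved by capillary electrophoresis after RT-PCR and HpaI cut. Cells: transiently transfected HepG2 carrying GAL4-UAS reporters driven by exogenous NR-Gal4 chimeras, dosed 24 h. Activity fitted upward relative to DMSO baseline.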
# Chain of Estrogen-related receptor gamma (Homo sapiens) (P62508 whole entry, looked up): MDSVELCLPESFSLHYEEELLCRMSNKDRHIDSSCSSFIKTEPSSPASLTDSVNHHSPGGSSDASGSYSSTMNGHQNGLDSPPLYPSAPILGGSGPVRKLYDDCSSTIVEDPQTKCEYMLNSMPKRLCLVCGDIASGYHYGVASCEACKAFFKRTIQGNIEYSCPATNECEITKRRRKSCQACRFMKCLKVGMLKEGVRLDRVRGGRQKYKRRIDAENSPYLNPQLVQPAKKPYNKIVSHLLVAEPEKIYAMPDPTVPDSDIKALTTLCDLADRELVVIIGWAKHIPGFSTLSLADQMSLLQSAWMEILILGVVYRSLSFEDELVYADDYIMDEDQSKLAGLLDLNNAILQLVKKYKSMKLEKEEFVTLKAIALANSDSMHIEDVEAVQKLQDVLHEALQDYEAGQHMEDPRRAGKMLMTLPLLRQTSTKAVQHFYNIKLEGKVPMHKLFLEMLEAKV
row,Compound,outcome
1,C[C@]12CC[C@@H]3c4ccc(O)cc4C[C@@H](CCCCCCCCCS(=O)CCCC(F)(F)C(F)(F)F)[C@H]3[C@@H]1CC[C@@H]2O (some centres not stated),inactive
2,COC(=O)c1cccc(C)c1S(=O)(=O)NC(=O)Nc1nc(OCC(F)(F)F)nc(N(C)C)n1,inactive
3,CCC(C)OC(=O)N1CCCCC1CCO (configuration not stated),inactive
4,c1ccc(Nc2ccccc2)cc1,inactive
5,CC(C)(c1ccc(O)cc1)c1ccc(O)cc1,inactive
6,COC(=O)c1ccc(CNS(C)(=O)=O)cc1S(=O)(=O)NC(=O)Nc1nc(OC)cc(OC)n1,inactive
7,CCOC(=O)NCCOc1ccc(Oc2ccccc2)cc1,inactive
8,CCCN(CCC)c1c([N+](=O)[O-])cc(C(F)(F)F)c(N)c1[N+](=O)[O-],inactive
9,CCN(Cc1c(F)cccc1Cl)c1c([N+](=O)[O-])cc(C(F)(F)F)cc1[N+](=O)[O-],inactive
10,OB(O)O,inactive
11,CCSC(=O)N(CC(C)C)CC(C)C,inactive

# Molecular target: Glucocorticoid receptor (Homo sapiens) (UniProt P04150)
# Assay: ATG_GR_TRANS: Attagene TRANS-FACTORIAL HepG2 Assay for human Glucocorticoid Receptor (GR) (AID 2282978);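 also: activators score as hits since higher reporter transcript over DMSO is fitted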
# Conditions: HepG2 Attagene TRANS GR reporter, mRNA transcription
# Procedure, shortened: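 Transient MRTU transfection of HepG2 (GAL4-UAS reporters, exogenous NR-GAL4 chimeras), 24 h dosing. Readout: reporter transcript via RT-PCR + capillary electrophoresis fluorescence. Positive direction vs DMSO baseline.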
# Chain of Glucocorticoid receptor (Homo sapiens) (P04150 whole entry, looked up): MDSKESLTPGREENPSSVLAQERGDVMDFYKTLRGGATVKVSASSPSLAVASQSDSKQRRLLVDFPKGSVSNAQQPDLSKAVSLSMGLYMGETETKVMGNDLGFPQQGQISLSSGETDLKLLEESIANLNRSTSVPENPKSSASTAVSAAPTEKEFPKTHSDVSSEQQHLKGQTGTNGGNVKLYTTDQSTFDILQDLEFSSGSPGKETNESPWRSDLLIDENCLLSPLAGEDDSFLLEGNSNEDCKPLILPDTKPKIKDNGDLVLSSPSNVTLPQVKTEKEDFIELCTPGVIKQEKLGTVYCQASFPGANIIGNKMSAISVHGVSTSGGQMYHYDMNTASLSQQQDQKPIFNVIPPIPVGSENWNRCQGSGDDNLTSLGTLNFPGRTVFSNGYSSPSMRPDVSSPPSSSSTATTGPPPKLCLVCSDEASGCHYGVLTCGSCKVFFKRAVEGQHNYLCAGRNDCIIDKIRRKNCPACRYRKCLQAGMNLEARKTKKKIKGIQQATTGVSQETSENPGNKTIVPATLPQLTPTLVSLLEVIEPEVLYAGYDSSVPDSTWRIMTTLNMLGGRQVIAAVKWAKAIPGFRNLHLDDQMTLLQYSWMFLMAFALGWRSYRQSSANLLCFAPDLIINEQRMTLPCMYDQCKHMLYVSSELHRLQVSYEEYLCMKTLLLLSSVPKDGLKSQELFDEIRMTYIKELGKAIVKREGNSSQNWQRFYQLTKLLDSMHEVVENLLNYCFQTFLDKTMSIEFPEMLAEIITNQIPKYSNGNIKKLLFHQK
Compound,outcome,AC50
C[C@]12CC[C@@H]3c4ccc(O)cc4C[C@@H](CCCCCCCCCS(=O)CCCC(F)(F)C(F)(F)F)[C@H]3[C@@H]1CC[C@@H]2O (some centres not stated),inactive,
COC(=O)c1cccc(C)c1S(=O)(=O)NC(=O)Nc1nc(OCC(F)(F)F)nc(N(C)C)n1,inactive,
CC1(C)C(C=C(Cl)Cl)C1C(=O)OCc1cccc(Oc2ccccc2)c1 (configuration not stated),inactive,
CCC(O)=C1C(=O)CC(C(=O)O)CC1=O (configuration not stated),inactive,
CCOC(=O)c1ccc(O)cc1,inactive,
CCCCOC(=O)[C@@H](C)Oc1ccc(Oc2ccc(C(F)(F)F)cn2)cc1,inactive,
COC(=O)c1ccccc1S(=O)(=O)NC(=O)Nc1nc(OC(F)F)cc(OC(F)F)n1,inactive,
COC(=O)c1ccc(CNS(C)(=O)=O)cc1S(=O)(=O)NC(=O)Nc1nc(OC)cc(OC)n1,inactive,
CC(C)CCCCCCc1ccc(O)cc1,inactive,42.2 µM (active)
N#CSCSc1nc2ccccc2s1,inactive,
CCCN(CCC)C(=O)SCC,inactive,
S=C(S)NCCNC(=S)S.[Mn+2].[S-]C([S-])=NCCN=C([S-])[S-].[Zn+2],inactive,
OB(O)O,inactive,
O=C(c1ccc(O)cc1O)c1ccc(O)cc1O,inactive,
CC(=O)S[C@@H]1CC2=CC(=O)CC[C@]2(C)[C@H]2CC[C@@]3(C)[C@@H](CC[C@@]34CCC(=O)O4)[C@H]12,inactive,
C#C[C@]1(O)CC[C@H]2[C@@H]3CCC4=CC(=O)CC[C@@H]4[C@H]3CC[C@@]21CC,inactive,
CCCCC(CC)CN1C(=O)C2C3C=CC(C3)C2C1=O (configuration not stated),inactive,
CCCOC(=O)c1ccc(C(=O)OCCC)nc1,inactive,
O=C(c1ccccc1)C1CCCCC1,inactive,
CCSC(=O)N(CC(C)C)CC(C)C,inactive,
